Compound activity as filed in PubChem BioAssay.
An excerpt weighted towards active compounds, which were near 2.5% of everything screened.
MEKK2wt PB1 HTS = modulators of MEK5 binding to wildtype MEKK2, primary screen, biochemical, multiplex bead flow cytometry, Alexa488-MEK5; Mitogen-activated protein kinase kinase kinase 2 (Homo sapiens), Q9Y2U5; Alexa488-MEK5 binding to MEKK2 WT; actives lie on both sides; binding response (% of control), % at 10 µM; 290,000 tested, 1.1% active; in the data active = binding response below about 67% or above about 130%
MEKK3 PB1 HTS = modulators of MEKK3-MEK5 PB1 binding, primary screen, biochemical, wildtype MEKK3, multiplex bead flow cytometry, Alexa488-MEK5 | bead-based flow cytometry, Alexa488-MEK5 binding to MEKK3; actives lie on both sides; 0 = blocked by unlabeled MEK5, 100 = vehicle | binding response (% of control), % at 10 µM | 290,000 tested, 1.4% active;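 active = binding response more than 3 SD above or below the average of its plate-row segment, actives on both sides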;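 also: Alexa488 bead fluorescence after subtracting the streptavidin-only scavenger bead signal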
Target sequence (Q99759 whole entry, looked up): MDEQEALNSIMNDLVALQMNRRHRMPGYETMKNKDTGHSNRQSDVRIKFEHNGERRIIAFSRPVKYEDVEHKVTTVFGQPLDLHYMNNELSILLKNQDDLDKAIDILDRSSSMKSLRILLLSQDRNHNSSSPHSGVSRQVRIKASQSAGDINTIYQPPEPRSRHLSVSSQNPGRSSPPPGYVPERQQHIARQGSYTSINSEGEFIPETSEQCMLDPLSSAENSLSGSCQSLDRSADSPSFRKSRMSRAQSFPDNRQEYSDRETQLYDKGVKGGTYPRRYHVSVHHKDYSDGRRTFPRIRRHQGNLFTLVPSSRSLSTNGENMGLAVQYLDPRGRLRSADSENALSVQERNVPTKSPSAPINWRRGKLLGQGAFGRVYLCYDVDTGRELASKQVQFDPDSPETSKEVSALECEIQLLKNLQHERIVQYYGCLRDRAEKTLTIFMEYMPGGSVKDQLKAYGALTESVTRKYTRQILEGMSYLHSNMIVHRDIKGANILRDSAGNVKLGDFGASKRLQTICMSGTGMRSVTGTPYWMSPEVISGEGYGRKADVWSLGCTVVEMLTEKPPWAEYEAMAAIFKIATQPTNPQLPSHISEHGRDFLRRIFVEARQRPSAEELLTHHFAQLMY
MEKK2mut PB1 HTS = MEK5 binding signal on mutant MEKK2 PB1, primary screen, biochemical, multiplex bead flow cytometry, Alexa488-MEK5; Alexa488-MEK5 binding to MEKK2 mutant; percent response, % at 10 µM; 290,000 tested, 0.35% active; in the data active = percent response above about 24%, passing the limit was not always enough
Rce1 inhib = yeast Rce1p protease inhibitors, primary screen, biochemical, fluorescence, cell-free homogeneous; CAAX prenyl protease 2 (Saccharomyces cerevisiae (strain ATCC 204508 / S288c)), Q03530; yeast membranes, quenched prenylated peptide cleavage fluorescence; calls only; 290,000 tested, 0.27% active;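 active = fall in fluorescence gain of 50% or more versus controls, with final raw signal at or below 3038400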;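 also: plate controls were neutral control wells for no effect and wells lacking membranes for full effect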
UBC13 polyUb = UBC13 polyubiquitin chain formation inhibitors, primary screen, biochemical, TR-FRET, uHTS | Ubiquitin-conjugating enzyme E2 N (Homo sapiens), P61088 | 330,000 tested, 0.47% active | inhibition, % at 20 µM; in the data active = inhibition above about 45%, passing the limit was not always enough
MEKK2wt confirm = modulators of MEK5 binding to wildtype MEKK2, confirmation, biochemical, single concentration, multiplex bead flow cytometry; shares compounds with MEKK3 PB1 HTS; Alexa488-MEK5 binding to MEKK2 WT; actives lie on both sides; binding response (% of control), % at 10 µM; 5,900 tested, 2.4% active; AID 1892, 2009; in the data active = binding response below about 16% or above about 210%; inactive = in between
MEKK2mut-MEK5 = mutant MEKK2 PB1-MEK5 binding signal retest – biochemical, single concentration, multiplex bead flow cytometry, confirmation; shares compounds with MEKK3 PB1 HTS; Alexa488-MEK5 binding to MEKK2 mutant; percent response, % at 10 µM; 5,900 tested, 2% active; AID 1893, 2009; in the data active = percent response mostly above about 71%, no sharp cut-off; inactive = mostly below about 38%;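 also: higher means compound restores mutant binding toward wildtype level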
MEKK3 confirm = MEKK3 wild-type PB1 binding to MEK5, inhibitors, confirmation, biochemical, bead multiplex flow cytometry, single concentration, wildtype; shares compounds with MEKK3 PB1 HTS; AID 1894, 2009; Alexa488-MEK5 binding to MEKK3; hits give low values; binding response (% of control), % at 10 µM; 5,900 tested, 1.8% active;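 active = binding response below 72% of control, or above a set upper limit, though filed actives all read lower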;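 also: 100% = DMSO only wells and 0% = binding blocked by excess unlabeled MEK5; lower values mean stronger disruption of MEK5 binding to MEKK3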
An asterisk follows results filed as active; i = inactive; x = no result shown; + = active, no number; [ ] = dose if it differs, or a comment.

SMILES | MEKK2wt PB1 HTS | MEKK3 PB1 HTS | MEKK2mut PB1 HTS | Rce1 inhib | UBC13 polyUb | MEKK2wt confirm | MEKK2mut-MEK5 | MEKK3 confirm
COc1ccc2nc(SCC(N)=O)cc(C)c2c1 | 102.0 | 104.0 | 5.0 | i | -2.0 | x | x | x
Cc1cc(C)cc(N(C(=O)c2ccccn2)C(C(=O)NC2CCCCC2)c2ccncc2)c1 (configuration not stated) | 102.0 | 100.0 | 4.0 | i | -3.5 | x | x | x
CCC(C)n1c(SCc2ccccc2)nc2ccsc2c1=O (configuration not stated) | 108.0 | 151.0* | 1.0 | i | 8.6 | 96.0 | -1.0 | 97.0
COC(=O)c1ccc(C(=O)OC)c(NC(=O)CN2CCCCC2)c1 | 102.0 | 99.0 | -2.0 | i | 2.7 | x | x | x
Cc1cc(-c2ccccc2)n(-c2ccc(C(=O)NC(C)C)cc2)n1 | 112.0 | 107.0 | 4.0 | i | 4.4 | x | x | x
O=C(Cn1nnc(-c2ccc(F)cc2)n1)Nc1cccc(S(=O)(=O)N2CCCC2)c1 | x | x | x | x | 9.2 | x | x | x
Cc1ccc(NC(=O)CCCN2C(=O)NC(C)(C)C2=O)cc1 | x | x | x | x | -4.7 | x | x | x
CCN1CCN(Cc2ccc(NC(=O)c3cc(NC(=O)c4cnnc5ccccc45)cc(OC)c3)cc2C(F)(F)F)CC1 | 142.0* | 107.0 | 21.0 | i | 35.6 | 143.0 | 15.0 | 99.0
Cc1cccc(C)c1NC(=S)N(Cc1ccco1)C1CCN(C(C)C)CC1 | 107.0 | 128.0* | 1.0 | i | 8.1 | 112.0 | 15.0 | 105.0
CCC(=O)Nc1ccc(-c2nnc(SCC(=O)N3CCCCC3)n2C)cc1 | 1.0*[inhibitor] | 2.0*[inhibitor] | -15.0 | i | -1.1 | 103.0 | 1.0 | 108.0
O=c1[nH]cc(I)cc1I | 38.0*[inhibitor] | 37.0*[inhibitor] | -27.0 | i | 0.5 | 101.0 | 4.0 | 102.0
NCCc1c(-c2ccccc2)n(-c2ccccc2)c2ccccc12 | 197.0* | 108.0 | 62.0* | i | 41.1 | 155.0 | 35.0 | 111.0
COC(=O)CSc1nc2sc3c(c2c(=O)n1-c1ccc(OC)cc1)CCN(C)C3 | 93.0 | 93.0 | -5.0 | i | 1.9 | x | x | x
O=C(C[n+]1cnn(CC(=O)c2ccc(Cl)cc2Cl)c1)c1ccc([N+](=O)[O-])cc1 | 157.0* | 101.0 | 24.0 | i | x | 122.0 | 5.0 | 105.0
COc1ccc(-n2c(=S)[nH]c3cc(C(=O)Nc4ccccc4OC)ccc3c2=O)cc1 | 103.0 | 132.0* | -1.0 | i | -15.6 | 98.0 | -1.0 | 97.0
Cc1ccc(C(=O)NCCc2nnc3ccc(SCC(=O)Nc4ccccc4F)nn23)cc1 | 101.0 | 101.0 | 3.0 | i | -3.1 | x | x | x
COc1ccc(NS(=O)(=O)c2ccc3c(c2)CCC(=O)N3)cc1O | x | x | x | x | 2.1 | x | x | x
Cc1ccc(SC[C@H](Cc2ccccc2)N2CC[C@@H](NC(=O)OCc3ccccc3)CCC2=O)cc1 | 96.0 | 100.0 | -3.0 | i | -1.4 | x | x | x
COCCC(C(=O)Oc1c(C(C)(C)C)cc(C)cc1C(C)(C)C)c1ccccc1 (configuration not stated) | x | x | x | x | -2.7 | x | x | x
COC(=O)c1ccccc1NC(=S)NC(=O)c1ccccc1 | 94.0 | 97.0 | 6.0 | i | 3.4 | x | x | x
CCC(=O)Nc1ccc(C(=O)CSc2nnc(-c3ccc(NS(C)(=O)=O)cc3)n2C)cc1OC | 94.0 | 73.0*[inhibitor] | -1.0 | i | -4.0 | 103.0 | 4.0 | 104.0
Cn1c(N)c(C(=O)CSc2nnc(-c3ccccc3F)n2N)c(=O)n(C)c1=O | 56.0 | 47.0*[inhibitor] | -19.0 | i | -5.5 | 101.0 | 3.0 | 104.0
COc1ccc(P(=O)(COc2ccc([N+](=O)[O-])cc2)c2ccc(OC)cc2)cc1 | 101.0 | 66.0*[inhibitor] | -1.0 | i | 7.5 | 94.0 | -3.0 | 94.0
CC1=Nc2ccccc2/C1=C\c1nc(-c2ccc(F)cc2)oc1O | 7.0* | 9.0*[inhibitor] | -10.0 | i | -116.2 | 94.0 | -3.0 | 99.0
COc1ccc(Oc2ccc(C(F)(F)F)cc2NC(=O)c2ccc(C)cc2)cc1 | 135.0 | 142.0* | 37.0 | i | -2.7 | 105.0 | -2.0 | 103.0
SMILES | MEKK2wt PB1 HTS | MEKK3 PB1 HTS | MEKK2mut PB1 HTS | Rce1 inhib | UBC13 polyUb | MEKK2wt confirm | MEKK2mut-MEK5 | MEKK3 confirm
O=C(CSc1ccc(-c2cccnc2)nn1)Nc1ccc(F)c(F)c1 | 99.0 | 97.0 | 2.0 | i | 1.5 | x | x | x
CCOC(=O)N1CCC(NC(=O)c2cc(C(=O)Nc3cccc(C(F)(F)F)c3)ccc2CO)CC1 | 117.0 | 131.0* | 1.0 | i | -11.7 | 103.0 | -1.0 | 103.0
Cc1ccc(NC(=O)CC2SC(=NCC3CCCO3)NC2=O)cc1Cl (configuration not stated) | 101.0 | 139.0* | -1.0 | i | -3.0 | 96.0 | -6.0 | 102.0
Cc1ccc(C(=O)NCC(=O)OC(C)C(=O)Nc2ccccc2[N+](=O)[O-])s1 (configuration not stated) | x | x | x | x | 12.5 | x | x | x
CCN(CC)CCN(C(=O)CCOc1ccccc1)c1nc2ccc(F)cc2s1 | 137.0 | 102.0 | 16.0 | i | 3.8 | x | x | x
Cc1nc2ccc(NC(=O)Cc3ccccc3F)cc2s1 | 97.0 | 93.0 | 3.0 | i | 6.7 | x | x | x
O=C(CNC1C(=O)Nc2ccccc21)Sc1ccccc1 (configuration not stated) | 3.0*[inhibitor] | 2.0*[inhibitor] | -20.0 | i | -6.1 | 97.0 | -3.0 | 105.0
Cn1cccc1C(=O)NC1CCCCCC1 | x | x | x | x | 11.2 | x | x | x
COc1cc2nc(SCc3ccc(F)cc3)n(Cc3cccs3)c(=N)c2cc1OC | 116.0 | 103.0 | 2.0 | i | 7.7 | x | x | x
CCCCN(CC)CCNC(=O)c1cc2c(-c3ccc(Cl)cc3)nn(C)c2s1 | 198.0* | 109.0 | 47.0* | + | 43.9 | 201.0 | 98.0* | 115.0
COC(=O)C1CCN(C(=O)CN2C(=O)NC(CCc3ccccc3)C2=O)CC1 (configuration not stated) | 124.0 | 122.0* | 9.0 | i | 2.9 | 99.0 | -1.0 | 103.0
COc1ccccc1C(=O)N(Cc1ccc(Cl)cc1)C1CCS(=O)(=O)C1 (configuration not stated) | 101.0 | 101.0 | 6.0 | i | -1.2 | x | x | x
Cc1cccc(C)c1NS(=O)(=O)c1ccc(NC(=O)c2ccc(Cl)c([N+](=O)[O-])c2)cc1 | 115.0 | 140.0* | 1.0 | i | 5.5 | 100.0 | -2.0 | 101.0
Cc1cc(NS(=O)(=O)c2cccs2)no1 | 2.0*[inhibitor] | 2.0*[inhibitor] | -18.0 | i | 6.8 | 98.0 | -1.0 | 98.0
COc1ccc(NC2SC(=O)N(C)C2=O)cc1 (configuration not stated) | 92.0 | 94.0 | -9.0 | i | 12.8 | x | x | x
O=c1cc(O)c2sc3nc(-c4ccccc4)cc(C(F)(F)F)c3c2[nH]1 | 95.0 | 8.0*[inhibitor] | 0.0 | i | 1.2 | 101.0 | 4.0 | 104.0
